Results taken from PubChem BioAssay (EPA / NIEHS).
Several values for one entry are separate records, joined by “and”; a condition that tells them apart may be missing. Equal entries are not always repeated. More than one record can exist for a structure, and the calls need not agree. Activity calls are given as the source filed them. How the source made its calls: active means hit-call score of the fitted dose curve at least 0.9, where 1 is the maximum; inactive means score below 0.9.

How the values were obtained:
[1] = read-out: Urokinase-type plasminogen activator receptor (uPAR), PLAUR (gene 5329); test: BSK_4H_uPAR: BioMAP Diversity Plus: 4H Assay for Urokinase-type plasminogen activator receptor (uPAR) Biomarker Activity (AID 2283030); conditions: primary human endothelial cells (HUVEC); actives raise or lower the signal
How it was run: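 Cell-surface uPAR ELISA signal, measured 24 h after dosing human umbilical vein endothelial cells, was analyzed with bidirectional fitting relative to DMSO. Parallel SRB staining of total protein tracked overt cytotoxicity.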

[2] = read-out: Vascular endothelial growth factor receptor 2 (Homo sapiens) (UniProt P35968); test: BSK_4H_VEGFRII: BioMAP Diversity Plus: 4H Assay for Vascular endothelial growth factor receptor 2 (VEGFR2) Biomarker Activity (AID 2283031); conditions: primary human endothelial cells (HUVEC); actives raise or lower the signal;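 on AC50: cell-surface VEGFR2 protein level quantified by ELISA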
How it was run: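 ELISA read-out of VEGFRII in primary human umbilical vein endothelium, taken 24 h after chemical treatment. Responses are expressed relative to DMSO, with bidirectional fitting.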

[3] = read-out: Human Leukocyte Antigen - DR isotype (HLADR), HLA-DRA (gene 3122); test: BSK_BE3C_HLADR: BioMAP Diversity Plus: BE3C Assay for Human Leukocyte Antigen - DR isotype (HLADR) Biomarker Activity (AID 2283032); conditions: primary human bronchial epithelial cells; actives raise or lower the signal
How it was run: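 Chemicals are dosed onto BE3C bronchial epithelial cultures of human origin and left 24 h. HLA-DR is then measured by ELISA, and the endpoint is fitted in both directions using DMSO as the activity baseline.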

[4] = read-out: Vascular cell adhesion molecule 1 (VCAM1), VCAM1 (gene 7412); test: BSK_4H_VCAM1: BioMAP Diversity Plus: 4H Assay for Vascular cell adhesion molecule 1 (VCAM1) Biomarker Activity (AID 2283033); conditions: primary human endothelial cells (HUVEC); actives raise or lower the signal
How it was run: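 Chemicals are added to primary human umbilical vein endothelial cells. After 24 h, VCAM-1 levels are measured by ELISA. Values come from bidirectional fitting referenced to DMSO.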

[5] = read-out: Interferon-gamma inducible Protein 10 (IP10), CXCL10 (gene 3627); test: BSK_BE3C_IP10: BioMAP Diversity Plus: BE3C Assay for Interferon-gamma inducible Protein 10 (IP10) Biomarker Activity (AID 2283034); conditions: primary human bronchial epithelial cells; actives raise or lower the signal
How it was run: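 IP-10 quantified by ELISA serves as the endpoint. Cells: primary human bronchial epithelium, read 24 h after compound addition. Activity is derived by bidirectional fitting with DMSO as negative control.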

[6] = read-out: Monokine induced gamma interferon (MIG), CXCL9 (gene 4283); test: BSK_BE3C_MIG: BioMAP Diversity Plus: BE3C Assay for Monokine induced gamma interferon (MIG) Biomarker Activity (AID 2283035); conditions: primary human bronchial epithelial cells; actives raise or lower the signal
How it was run: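 ELISA quantified MIG after 24 h exposure of primary bronchial epithelial cultures, analysed in both directions relative to DMSO. Cytotoxicity tracked in parallel cultures by sulforhodamine B staining.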

[7] = read-out: Transforming growth factor beta 1 (TGFb1), TGFB1 (gene 7040); test: BSK_BE3C_TGFb1: BioMAP Diversity Plus: BE3C Assay for Transforming growth factor beta 1 (TGFb1) Biomarker Activity (AID 2283036;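 further: TGF-b1 protein level measured by ELISA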); conditions: primary human bronchial epithelial cells; actives raise or lower the signal
How it was run: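 Bronchial epithelial primary cells are treated with test chemical, then TGF-b1 is quantified by ELISA after 24 hours. Values derive from bidirectional fitting against DMSO, with cytotoxicity checked by SRB staining in parallel cultures.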

[8] = read-out: Plasminogen activator inhibitor-1 (PAI1), SERPINE1 (gene 5054); test: BSK_BE3C_PAI1: BioMAP Diversity Plus: BE3C Assay for Plasminogen activator inhibitor-1 (PAI1) Biomarker Activity (AID 2283037); conditions: primary human bronchial epithelial cells; actives raise or lower the signal
How it was run: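 Values derive from bidirectional fitting against DMSO baseline of PAI-1 levels, measured by ELISA in human bronchial epithelial cells 24 h after compound addition.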

[9] = read-out: urokinase plasminogen activator (uPA), PLAU (gene 5328); test: BSK_BE3C_uPA: BioMAP Diversity Plus: BE3C Assay for urokinase plasminogen activator (uPA) Biomarker Activity (AID 2283038); conditions: primary human bronchial epithelial cells; actives raise or lower the signal
How it was run: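 Bronchial epithelial cells (human, primary); chemical 24 h; uPA by ELISA; bidirectional fit vs DMSO. SRB (0.1%, after 10% TCA fixation, 560 nm) in parallel cultures for cytotoxicity.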

[10] = read-out: Urokinase-type plasminogen activator receptor (uPAR), PLAUR (gene 5329); test: BSK_BE3C_uPAR: BioMAP Diversity Plus: BE3C Assay for Urokinase-type plasminogen activator receptor (uPAR) Biomarker Activity (AID 2283039); conditions: primary human bronchial epithelial cells; actives raise or lower the signal
How it was run: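 Steps: dose human primary bronchial epithelial cells, incubate 24 h, measure uPAR by ELISA, then fit gain- or loss-of-signal response bidirectionally relative to DMSO.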

[11] = read-out: Interleukin-6 (IL6), IL6 (gene 3569); test: BSK_CASM3C_IL6: BioMAP Diversity Plus: CASM3C Assay for Interleukin-6 (IL6) Biomarker Activity for (AID 2283040); conditions: primary human coronary artery smooth muscle cells; actives raise or lower the signal
[12] = read-out: Tissue plasminogen activator (tPA), PLAT (gene 5327); test: BSK_BE3C_tPA: BioMAP Diversity Plus: BE3C Assay for Tissue plasminogen activator (tPA) Biomarker Activity (AID 2283041); conditions: primary human bronchial epithelial cells; actives raise or lower the signal
How it was run: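 Gain- or loss-of-signal in tPA, measured by ELISA, derived by bidirectional fitting against DMSO. Cells: human primary bronchial epithelial; read at 24 h after chemical dosing.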

[13] = read-out: Interleukin-8 (IL8), CXCL8 (gene 3576); test: BSK_CASM3C_IL8: BioMAP Diversity Plus: CASM3C Assay for Interleukin-8 (IL8) Biomarker Activity (AID 2283042); conditions: primary human coronary artery smooth muscle cells; actives raise or lower the signal;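 further: IL-8 protein level quantified by ELISA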
[14] = read-out: Human Leukocyte Antigen - DR isotype (HLADR), HLA-DRA (gene 3122); test: BSK_CASM3C_HLADR: BioMAP Diversity Plus: CASM3C Assay for Human Leukocyte Antigen - DR isotype (HLADR) Biomarker Activity (AID 2283043); conditions: primary human coronary artery smooth muscle cells; actives raise or lower the signal;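 further: cell-surface HLA-DR protein level quantified by ELISA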
[15] = read-out: Macrophage colony-stimulating factor (MCSF), CSF1 (gene 1435); test: BSK_CASM3C_MCSF: BioMAP Diversity Plus: CASM3C Assay for Macrophage colony-stimulating factor (MCSF) Biomarker Activity (AID 2283044); conditions: primary human coronary artery smooth muscle cells; actives raise or lower the signal;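 further: M-CSF protein amount quantified by ELISA after 24 h exposure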
[16] = read-out: Low-density lipoprotein receptor (LDLR), LDLR (gene 3949); test: BSK_CASM3C_LDLR: BioMAP Diversity Plus: CASM3C Assay for Low-density lipoprotein receptor (LDLR) Biomarker Activity (AID 2283045); conditions: primary human coronary artery smooth muscle cells; actives raise or lower the signal;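 further: LDLR protein level on the cell surface quantified by ELISA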
[17] = read-out: Monocyte Chemoattractant Protein-1 (MCP1), CCL2 (gene 6347); test: BSK_CASM3C_MCP1: BioMAP Diversity Plus: CASM3C Assay for Monocyte Chemoattractant Protein-1 (MCP1) Biomarker Activity (AID 2283046); conditions: primary human coronary artery smooth muscle cells; actives raise or lower the signal;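 further: MCP-1 level quantified by ELISA 24 h after dosing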
[18] = BSK_CASM3C_Proliferation: Cell Proliferation Assessment in the BioMAP Diversity Plus: CASM3C Assay (AID 2283047); conditions: primary human coronary artery smooth muscle cells;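 further: sulforhodamine B total protein stain as relative cell number at 560 nm; sub-confluent cells exposed 48 h before staining; fitted both ways against DMSO so gain or loss of cell number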
[19] = read-out: Monokine induced gamma interferon (MIG), CXCL9 (gene 4283); test: BSK_CASM3C_MIG: BioMAP Diversity Plus: CASM3C Assay for Monokine induced gamma interferon (MIG) Biomarker Activity (AID 2283048); conditions: primary human coronary artery smooth muscle cells; actives raise or lower the signal;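 further: MIG protein level measured by ELISA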
[20] = read-out: serum amyloid A (SAA), SAA1 (gene 6288); test: BSK_CASM3C_SAA: BioMAP Diversity Plus: CASM3C Assay for serum amyloid A (SAA) Biomarker Activity (AID 2283049); conditions: primary human coronary artery smooth muscle cells; actives raise or lower the signal;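 further: SAA protein level quantified by ELISA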

Measured: AC50

COc1ccc(C(c2ccc(OC)cc2)C(Cl)(Cl)Cl)cc1
active: [2] 31.2 µM | [3] 17.4 µM | [4] 25.1 µM | [5] 32.8 µM | [8] 14.3 µM | [11] 14 µM | [18] 15.1 µM
inactive: all other assays above

Cc1c(F)c(F)c(COC(=O)C2C(/C=C(\Cl)C(F)(F)F)C2(C)C)c(F)c1F (configuration not stated)
not listed: [9]
inactive: all other assays above

COC(=O)c1ccccc1C(=O)OC
inactive: all assays above

N#Cc1nn(-c2c(Cl)cc(C(F)(F)F)cc2Cl)c(N)c1S(=O)C(F)(F)F (configuration not stated)
active: [1] 23.2 µM | [2] 31.7 µM | [3] 14.2 µM | [4] 20 µM | [5] 23.2 µM | [6] 28.3 µM | [8] 20 µM | [15] 25.1 µM | [18] 20 µM
inactive: all other assays above

CCNc1nc(Cl)nc(NC(C)C)n1
inactive: all assays above

COC(=O)C=C(C)OP(=O)(OC)OC
inactive: all assays above

Cc1ccc(-c2c(Cl)nc(C#N)n2S(=O)(=O)N(C)C)cc1
active: [1] 14.7 µM | [2] 20 µM | [3] 5.94 µM | [4] 16.6 µM | [5] 6.57 µM | [8] 3.97 µM
inactive: all other assays above

COc1cnc(OC)n2nc(NS(=O)(=O)c3c(OCC(F)F)cccc3C(F)(F)F)nc12
active: [8] 0.0487 µM | [16] 16.8 µM
inactive: [1] | [2] | [3] | [4] | [5] | [6] | [7] | [8] | [10] | [11] | [12] | [13] | [14] | [15] | [16] | [17] | [18] | [19] | [20]

CC1COC(Cn2cncn2)(c2ccc(Oc3ccc(Cl)cc3)cc2Cl)O1 (configuration not stated)
active: [1] 24.3 µM | [3] 20 µM | [4] 32.2 µM | [5] 31.7 µM | [6] 29.3 µM | [8] 20 µM | [9] 20 µM | [10] 30.3 µM | [12] 27.4 µM | [18] 27.8 µM
inactive: [2] | [7] | [11] | [13] | [14] | [15] | [16] | [17] | [19] | [20]

C=CCC1=C(C)C(OC(=O)C2C(C=C(C)C)C2(C)C)CC1=O (configuration not stated)
inactive: [1] | [2] | [3] | [5] | [6] | [7] | [8] | [10] | [11] | [12] | [13] | [14] | [15] | [16] | [17] | [19] | [20]
active: [1] 38.4 µM and 32.8 µM | [2] 21 µM and 29.4 µM and 20 µM | [3] 15.7 µM and 32.3 µM and 30.9 µM | [4] 31.6 µM [middle of 4 runs] | [5] 35 µM and 39 µM | [10] 0.223 µM | [14] 31.7 µM and 32 µM and 27.9 µM | [16] 16.8 µM and 21 µM | [18] 34.4 µM [middle of 4 runs] | [20] 4.17 µM

CC(C)Oc1cc(-n2nc(C(C)(C)C)oc2=O)c(Cl)cc1Cl
active: [2] 32.9 µM | [3] 27.4 µM | [4] 28.2 µM | [5] 33.9 µM | [8] 20 µM | [9] 27.6 µM | [18] 29 µM
inactive: all other assays above
